Measurements as given in PubChem BioAssay (Tox21).
“And” between values parts separate entries of the source, which are not always exact repeats. Identical values can stand only once. Records with an inconclusive call do not appear. More than one record can exist for a structure, and the calls need not agree. The source made the active and inactive calls. The call rests on the fitted dose curve; in most records, active means well fitted cell-killing curve with a large enough effect in the repeat runs; inconclusive means weak or mixed curves, or effect the other way; inactive means flat fitted curve, though single readings scatter.

Test: qHTS assay to identify small molecule agonists of the TGF-beta/Smad signaling pathway - cell viability counter screen (AID 1346829); further: nearly all actives have a fitted effect of over 45% in size; on activity change, negative = cytotoxicity: top concentration of the series differs between compounds
Settings: SBE-bla HEK293T viability, CellTiter-Glo luminescence, 5 h; series mostly up to 76.8 µM; activity change, negative = cytotoxicity: at the top concentration
Description: National Center for Advancing Translational Sciences [NCATS]
NIH Chemical Genomics Center [NCGC]
U.S. Environmental Protection Agency [EPA]
National Institutes of Environmental Health Sciences [NIEHS]
National Toxicology Program [NTP]
U.S. Food and Drug Administration [FDA]
Transforming growth factor beta (TGF-beta) superfamily consists of a large number of structurally related dimeric proteins that act as hormones or local mediators in regulating a wide range of biological functions. This superfamily includes TGF-betas themselves, the bone morphogenetic proteins (BMPs) and the activins. These ligands induce oligomerization of serine/threonine receptor kinases and phosphorylate the cytoplasmic signaling molecules of Smad protein family. CellSensor SBE-bla HEK 293T cell line (Life Technologies, Carlsbad, CA), responsive to TGF-beta was used to screen Tox21 10K compound library for identification of agonists/antagonists of the Smad signaling pathway. This cell line contains a beta-lactamase reporter gene under control of the Smad binding element (SBE) stably integrated into HEK 293T cells. Also cytotoxicity of the compounds was tested in parallel by measuring the cell viability using CellTiter-Glo assay system in the same wells.
Tox21 Assay Protocol Summary:
SBE-bla HEK 293T cells were dispensed at 4,000/well in 6 uL of assay medium into black wall/clear-bottom 1536-well plates using a Multidrop Combi (ThermoFisher Scientific, Waltham, MA) dispenser. After the assay plates were incubated at 37 C and 5% CO2 for an overnight, 23 nL of compounds dissolved in DMSO, positive controls or DMSO only was transferred to the assay plate by a Pintool station (Kalypsys, San Diego, CA). The assay plates were incubated at 37 C and 5% CO2 for 5 hr. One uL of LiveBLAzer B/G FRET substrate (Life Technologies) was added using a Flying Reagent Dispenser (FRD, Aurora Discovery, San Diego, CA) and the plates were incubated at room temperature for 2 hr. Fluorescence intensity (405 nm excitation, 460 nm and 530 nm emissions) was measured using an Envision plate reader (PerkinElmer, Shelton, CT). For cytotoxicity read, 4 uL of CellTiter-Glo reagent (Promega Corporation, Madison, WI) was added to each well of the assay plates using FRD. After 30min incubation at room temperature, the luminescence intensity was measured using ViewLux plate reader (PerkinElmer).
On the % scale 0 is the no-effect control and ±100 the full control effect; potency means the concentration at half of the fitted maximal effect.

| SMILES | activity change, negative = cytotoxicity | Potency |
| --- | --- | --- |
| N#CC(C#N)=NNc1cccc(Cl)c1 | -15.8% (inactive) | – |
| CC1CCCC1 | 5.66% (inactive) | – |
| Cc1nn(-c2cc(NS(C)(=O)=O)c(Cl)cc2Cl)c(=O)n1C(F)F | -0.171% (inactive) | – |
| Cc1ccn2nc(S(=O)(=O)Nc3c(F)cccc3F)nc2n1 | 9.72% (inactive) | – |
| O=C(NC(=O)c1c(F)cccc1F)Nc1ccc(Oc2ccc(C(F)(F)F)cc2Cl)cc1F | -11.1% (inactive) | – |
| [C-]1=CC=CC1.[Cl][Zr+2][Cl].c1cc[cH-]c1 | -4.18% (inactive) | – |
| CC(=O)[O-].CC(=O)[O-].CC(=O)[O-].[Cr+3] | -0.22% (inactive) | – |
| CN | 8.43% (inactive) | – |
| CCCCCCCCCCCCCCn1cc[n+](C)c1 | – | 49.1 µM (active) and 38.5 µM (active) and inactive |
| [O]=[Cr](=[O])([OH])[O][Cr](=[O])(=[O])[OH] | – | 24.8 µM (active) and 24.5 µM (active) |
| CCCCN(CCCC)C(=S)[S-].CCCCN(CCCC)C(=S)[S-].[Ni+2] | -0.317% [at 35.3 µM] (inactive) | – |
| CC1=C2C[C@H]3[C@@H](CC=C4C[C@@H](O)CC[C@@]43C)[C@@H]2CC[C@]12O[C@@H]1C[C@H](C)CN[C@H]1[C@H]2C | 11% [at 35.3 µM] (inactive) | – |
| CCN(CC)CCN1C(=O)CN=C(c2ccccc2F)c2cc(Cl)ccc21 | 0.278% [at 35.3 µM] (inactive) | – |
| CCC[CH2][Sn]([CH2]CCC)([O]C(C)=O)[O]C(C)=O | -16.5% (inactive) | – |
| [Cl-].[Cl-].[Sn+2] | 11.6% (inactive) | – |
| c1ccc(N=NNc2ccccc2)cc1 | – | inactive |
| Oc1ccc(Cl)c(Cl)c1 | 0.0173% (inactive) | – |
| c1ccc(Nc2ccc(Nc3ccccc3)cc2)cc1 | 0.9% (inactive) | – |
| CN/C(=N\[N+](=O)[O-])NCc1cnc(Cl)s1 | 15.8% (inactive) | – |
| CNC(=O)CSP(=O)(OC)OC | 1.1% (inactive) | – |

| SMILES | activity change, negative = cytotoxicity | Potency |
| --- | --- | --- |
| CN(C)CCc1c[nH]c2ccccc12 | 1.4% (inactive) | – |
| CCN(CC)CCc1c[nH]c2ccccc12 | 10.6% (inactive) | – |
| O=c1[nH]c2cc(Cl)ccc2n1C1CCNCC1 | 1.46% [at 35.3 µM] (inactive) | – |
| CCCCCCC[CH2][Sn]([Cl])([Cl])[CH2]CCCCCCC | 1.09% (inactive) | – |
| Nc1ccccc1-c1ccccc1 | -1.22% (inactive) | – |
| C=C(C)C(=O)[O][Sn]([CH2]CCC)([CH2]CCC)[CH2]CCC | – | 1.1 µM (active) |
| Cc1cc2c3c(c1)C(c1ccccc1)=N[C@@H](NC(=O)c1ccncc1)C(=O)N3CC2 | 18.7% (inactive) | – |
| NC(=O)C(Cl)Cl | 1.28% (inactive) | – |
| CCCCn1cc[n+](C)c1 (tested in a mixture with another compound) | 2.87% (inactive) | – |
| CCC1(CC)C(=O)N=C(O)NC1=O | -9.12% (inactive) | – |
| Fc1ccc(C(OCCN2CCN(CCCc3ccccc3)CC2)c2ccc(F)cc2)cc1 | – | 23.9 µM (active) |
| O=[N+]([O-])c1cccc2cccc([N+](=O)[O-])c12 | 8.3% (inactive) | – |
| c1ccc2nc(N3CCNCC3)ccc2c1 | 3.02% [at 35.3 µM] (inactive) | – |
| Cc1cc(C2CC2)nc(Nc2ccccc2)n1 | -2.73% (inactive) | – |
| CC(C)(C)c1ccc(OP(=O)(Oc2ccccc2)Oc2ccccc2)cc1 | 10.4% (inactive) | – |
| COc1c2c(cc3c1OCO3)CCN(C)C2 | 3.73% [at 35.3 µM] (inactive) | – |
| Cc1ccccc1OP(=O)(Oc1ccccc1C)Oc1ccccc1C | 2.13% (inactive) | – |
| C#CCC1=C(C)C(OC(=O)C2C(C=C(C)C)C2(C)C)CC1=O (stereo not given) | -14.6% (inactive) | – |
| CN1C(=O)[C@@H](NC(=O)c2cc3ccccc3[nH]2)N=C(c2ccccc2)c2ccccc21 | -11% [at 35.3 µM] (inactive) | – |
| Clc1ccc(C(Cl)(Cl)Cl)cc1Cl | 0.989% (inactive) | – |
